# Reference: PubChem BioAssay (NCATS)
# Records with an inconclusive call do not appear. Calls of active or inactive are those of the source. Calls come from the whole dose curve; as a rule, active = well fitted inhibition curve with a large enough effect in the main read-out, with a control signal flat (not every such curve was filed as active); inconclusive = small, poorly fitted or top-dose-only effect, or effect the other way, or a change in a side signal; inactive = no such curve, though single readings can be large or run the other way.
# Test: Nrf2 qHTS screen for inhibitors: Validation (AID 493153);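 for activity change, negative = inhibition: A549 cells with ARE-driven firefly luciferase reporter reporting Nrf2 activity; % of control where 0% means no effect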
# Conditions: A549 ARE-Fluc reporter, 18-24 h; Potency: luciferase luminescence; viability change: measured here: cytotoxicity max response; luciferase luminescence, at 46.1 µM (top of the series); activity change, negative = inhibition: at the top concentration
# Text: NIH Molecular Libraries Probe Production Network [MLPCN] NIH Chemical Genomics Center [NCGC] MLPCN Grant: R03-MH092170-01 Assay Provider: Shyam Biswal, Johns Hopkins University Assay Overview: Nrf2 is a transcription factor that maintains cellular redox homoestasis and protects cells from xenobiotics. Nrf2 binds to the antioxidant response element (ARE) to induce gene expression of a broad spectrum of genes that encode for antioxidants. […] Finding a small molecule that act as an inhibitor of Nrf2 function would represent a novel therapeutic target that could lead to improvement in survival of patients undergoing chemo- and/or radio- therapy. 1. Shibata, T., et al., Genetic Alteration of Keap1 Confers Constitutive Nrf2 Activation and Resistance to Chemotherapy in Gallbladder Cancer. Gastroenterology, 2008. 2. Sjoblom, T., et al., The consensus coding sequences of human breast and colorectal cancers. Science, 2006. 314(5797): p. 268-74.
# Assay Protocol Summary: A concentration-response assay was performed with A549 ARE_Fluc cells which are suspended in 5% FBS OPTI-MEM. Five uL were dispensed into 1536-well white TC-treated plate using the Kalypsys dispenser to achieve a density of 5000 cells/well in all columns except column 1. The plate is incubated at 37deg C at 5% CO2 for 2 hours before 23 nL of compounds are added with the Kalypsys pin tool equipped with a 1,536-pin array containing 10-nL slotted pins (FP1S10, 0.457-mm diameter, 50.8 mm long; V&P Scientific). The control compounds Budesonide and Staurosporine are both added at a concentration of 2mM and Budesonide is also added as a 1:10 titration, starting at 200uM, to achieve dose-response. After an 18-24 hour incubation at 37deg C at 5% CO2, 5ul of medium is added to column 1. Afterwards 1ul of 5x of CellTiter-Fluor (Promega) is added to every well. The plate is then incubated at 37deg C at 5% CO2 for 30 minutes before they are read on the ViewLux (Perkin Elmer) for a fluorescent read Ex=405(10)/Em=525(10) for a 3 second exposure, 2x binning, and high gain. Then 3 uL of 3x BugLite is dispensed into all wells and the plate is incubated at ambient room temperature for 15 minutes. Afterwards another ViewLux read is performed using the clear filter to get a luminescent read with the settings of 40 second exposure, 2x binning, and high gain. Cytotoxicity is assessed through the first fluorescent read and then biochemical activity against Nrf2 is measured in the luminescent read.
# Potency is the fitted concentration of half-maximal effect.
SMILES,viability change [%],Potency,"activity change, negative = inhibition"
NC(N)=[N+]1CCc2ccccc2C1,6.22,16.4 µM (active),
Cc1cccc(C2CN(C)CCc3c2cc(O)c(O)c3Cl)c1 (stereo not given),-5.5,,0.404% (inactive)
CCN(CC)CCOC(=O)c1cc(Cl)c(N)cc1OC,2.46,,-8.54% (inactive)
COc1ccccc1N1CCN(CCCCNC(=O)c2ccc3ccccc3c2)CC1,4.82,,9.43% (inactive)
CCCn1c(=O)c2[nH]c(-c3ccc(S(=O)(=O)O)cc3)nc2n(CCC)c1=O,-4.01,,-6.95% (inactive)
O=c1cc(O)cc(/C=C/c2ccc(O)c(O)c2)o1,-8.55,,46.5% (inactive)
Cc1cc2c(cc1Cl)N(C(=O)Nc1ccnc3ccccc13)CC2,1.57,,-1.16% (inactive)
C=C1C[C@@]23CC[C@H]4[C@@](C)(CCC[C@@]4(C)C(=O)OC4OC(CO)C(O)C(O)C4O)[C@@H]2CC[C@]1(OC1OC(CO)C(O)C(O)C1OC1OC(CO)C(O)C(O)C1O)C3 (stereo not given in full),-3.06,,9.68% (inactive)
CC(C)(C)NCC(O)COc1cccc2[nH]c(=O)[nH]c12 (stereo not given),-1.12,,4.86% (inactive)
CCCCCC(O)CCCC(=O)O (stereo not given),0.592,,-14.7% (inactive)
CC(=O)O[C@H]1Cc2ccccc2N(C(N)=O)c2ccccc21,-3.02,,13.5% (inactive)
CCCCCCC/C=C\CCCCCCCCC(=O)O,3.91,,0.724% (inactive)
O=c1[nH]ccc2c(O)cccc12,-2.46,,-11% (inactive)
CC1CCN=C(N)S1 (stereo not given),9.66,,1.35% (inactive)
O=C(O)c1ccccc1Nc1cccc(OCc2ccc3ccccc3n2)c1,-13.9,,-18.5% (inactive)
CO/N=C(\C(=O)N[C@@H]1C(=O)N2C(C(=O)O)=C(CSc3nc(=O)c(O)nn3C)CSC12)c1csc(N)n1 (stereo not given in full),3.25,,3.11% (inactive)
N[C@@H](CCCC(=O)O)C(=O)O,7.86,,3.68% (inactive)
O=C(N[C@@H](Cc1ccccc1)C(=O)CCl)OCc1ccccc1,-11.4,14.6 µM (active),
C=CCN1CCc2c(cc(O)c(O)c2Cl)C(c2ccccc2)C1 (stereo not given),-2.43,,1.43% (inactive)
Oc1cc(O)c2c(c1)O[C@H](c1ccc(O)c(O)c1)[C@@H](O)C2,1.23,,2.76% (inactive)
